In PubChem BioAssay (NCI) one finds growth data, which are given here for 28 molecules.

What all share (assay): NCI-60 one-dose screen, 48 h (100 = growth as untreated, 0 = no growth, -100 = all killed)
What all share (conditions): 10 µM unless noted

Assay [1] has as its system HCT-15 colon.
Assay [2] has as its system HT29 colon.
For assay [3], the system named is SNB-75 CNS.
In assay [4] the test system is SNB-19 CNS.
Assay [5] relates to U251 CNS.
In assay [6] the test system is PC-3 prostate.
Assay [7] concerns SK-MEL-5 melanoma.
In assay [8] the test system is UACC-62 melanoma.
Assay [9] relates to LOX IMVI melanoma.
Assay [10] concerns SK-MEL-28 melanoma.

About 83,000 compounds went through this panel and 20% of them were active in at least one assay; those are over-represented in the sample as a whole.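 Activity criterion: percent growth below 10, measured after cells in 96-well plates were exposed to a single compound concentration for 48 hours.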 A number with no mark means an inactive call. Activity calls are given as the source filed them.

On to `OC(c1cc2cc(Cl)ccc2c2cc(C(F)(F)F)ccc12)C1CCCCN1` (stereo not given), for which the growth in [1] was -61.7% (active); in assay [2], -87.3% (active); in assay [3] it was -90% (active); in assay [4] it was -68.6% (active); in assay [5], -93.4% (active); in assay [6] it was -83.1% (active). The growth is -24.9% (active) in assay [7], -72.7% (active) in assay [8], -39.8% (active) in assay [9] and -90.5% (active) in assay [10].
For `C#CC[C@@H]1C[C@]2(C)[C@H]3CC[C@@H]4[C@H]5C(C(=C)C)CC[C@]5(C(=O)NCCCCCCCCN)CC[C@@]4(C)[C@]3(C)CC[C@H]2C(C)(C)[C@H]1OC(C)=O` (stereo not given in full), the growth in assay [1] is 67.5%; in [2], 30.5%; in [3], 80.3%; in assay [4], 92.1%; in assay [5], 71.1%; in [6] it was 55.3%. In addition, the growth is 98% in assay [7], 108% in assay [8], 55% in [9] and 113% in assay [10].
Take `CCCCn1c(-c2ccc(F)cc2)nc2cc(OC)c(OC)cc2c1=O`: the growth in assay [1] is 105%; in assay [2], 107%; in assay [3], 98.8%; in [4], 97.6%; in [5], 105%; in assay [6], 102%. For the same molecule, the growth is 89.8% in [7], 81.8% in [8], 98.3% in [9] and 97.5% in [10].
`CCN(CC)c1ccc2nc3c4ccccc4c(=O)cc-3n(-c3ccccc3)c2c1`: the growth in assay [1] was 5.16% (active); in assay [2], 6.55% (active); in [3], -2.25% (active); in [4] it was 23.6%; in assay [5], 18.9%; in assay [6], 6.03% (active). Also, the growth in assay [7] was -98.1% (active); in [8], -8.44% (active); in [9], -23.2% (active); in [10], 9.68% (active).
`COc1ccc(/C(=C\c2cc(OC)c(OC)c(OC)c2)C(=O)N2CCNCC2)cc1`: the growth in assay [1] is 104%; in [2] it was 95.6%; in assay [3] it was 83%; in [4], 99.7%; in assay [5], 94.6%; in assay [6], 90.7%. Also, the growth in assay [7] was 93.4%; in assay [8] it was 90%; in assay [9], 87.5%; in [10] it was 112%.
As to `O=C(O)/C=C(\c1nc2ccc([N+](=O)[O-])cc2[nH]1)c1cc(Cl)ccc1O`, the growth in [1] was 21.1%; in assay [2], 36.2%; in assay [3], 50.4%; in [4], 18.5%; in [5], 16.9%; in assay [6], 14.1%. For the same molecule, the growth in [7] was -28% (active); in assay [8] it was -3.61% (active); in assay [9], 21%; in assay [10] it was 20.8%.
`C=CCn1c(C)nc2cc(Nc3nc(N4CCCC4)nc4nc[nH]c34)ccc21`: the growth in assay [1] is 94.4%; in [2] it was 12.4%; in assay [3], -64.9% (active); in assay [4], 44.9%; in assay [5], 21.2%; in assay [6] it was 42.6%. Further, the growth in assay [7] was 49.5%; in assay [8] it was 31.7%; in assay [9], 37.8%; in [10], 30.3%.
Consider `NC(=S)N/N=C(/c1cccs1)C1CC1`, for which the growth in assay [1] was 71%; in assay [2], 58.4%; in [3], 77.2%; in assay [4], 100%; in [5], 72.9%; in [6], 63.5%. Besides, the growth in assay [7] was 106%; in assay [8] it was 98.8%; in [9], 68.3%; in assay [10], 101%.
With `O=C1CC2(O)CSc3nc(=O)cc(n32)N1` (stereo not given), the growth in [1] is 96.5%; in [2], 103%; in assay [3], 98.4%; in assay [4] it was 91.6%; in assay [5], 97.2%; in [6], 93.9%. For the same molecule, the growth in assay [7] was 99.5%; in assay [8], 102%; in [9] it was 103%; in [10], 104%.
For the molecule `O=C(CN1CCN(c2ccccc2)CC1)N1CCN(c2nnc(-c3ccc(Cl)cc3)c(-c3ccc(Cl)cc3)n2)CC1`, the growth was 45.4% in [1]; 32.3% in assay [2]; 66.8% in assay [3]; 82.1% in assay [4]; 60.4% in [5]; 26.6% in assay [6]. The growth in assay [7] was 44.2%; in [8] it was 63.1%; in assay [9] it was 64.6%; in [10] it was 81.9%.
As for `CCOC(CN1CCN(CC(C)C(=O)c2ccccc2)CC1)c1ccccc1` (stereo not given), the growth is 100% in assay [1]; 108% in assay [2]; 79% in assay [3]; 97.8% in assay [4]; 90.5% in assay [5]; 93.6% in [6]. For the same molecule, the growth in assay [7] was 90.1%; in assay [8] it was 105%; in [9], 101%; in assay [10], 98%.
Regarding `Cc1ccc(-c2nc3ccccc3c(=O)n2/N=C/c2cccc3ccccc23)cc1`, the growth is 74.3% in assay [1]; 102% in [2]; 74.3% in assay [3]; 94.4% in assay [4]; 77% in [5]; 63.3% in assay [6]. Moreover, the growth in assay [7] was 75.5%; in assay [8] it was 69.4%; in assay [9] it was 63.4%; in assay [10], 85.6%.
On to `Clc1ccc2c(c1)-n1cccc1C(c1ccc3ccccc3c1)=NC2`, for which the growth in assay [1] was 77.2%; in [2], 74.1%; in assay [3], 83.2%; in assay [4] it was 79.1%; in assay [5], 95.6%; in [6], 79.8%. Moreover, the growth in [7] was 95.8%; in [8] it was 78.3%; in assay [9], 112%; in assay [10], 100%.
Take `CN(CCO)c1ccc(N2Cc3ccccc3OC3=C2C(=O)c2c(O)ccc(O)c2C3=O)cn1`: the growth in [1] was -83.6% (active); in [2], -49% (active); in assay [3] it was -13.7% (active); in assay [4], 6.43% (active); in [5] it was -24.8% (active); in assay [6] it was -14.8% (active). Also, the growth in assay [7] was -94.9% (active); in [8] it was -88.3% (active); in assay [9] it was -86.6% (active); in assay [10], -83.4% (active).
For `COc1ccc(C(=O)c2c(N)nc3n2CCCC3)cc1OC`, the growth in assay [1] is 98.4%; in [2] it was 94.7%; in assay [3], 85.1%; in [4], 110%; in [5], 98.5%; in assay [6], 101%. Besides, the growth in assay [7] is 100%; in assay [8], 109%; in assay [9] it was 97%; in assay [10] it was 108%.
With `Cc1ccccc1N1C(c2ccccc2)=NNC12C=CC(=O)c1c(O)cccc12` (stereo not given), the growth was 29.5% in [1]; 91.7% in assay [2]; 81.7% in assay [3]; 60.8% in assay [4]; 34.9% in [5]; 46.7% in assay [6]. Moreover, the growth was -26.3% (active) in assay [7], 12% in [8], 7.11% (active) in assay [9] and 102% in assay [10].
For `CN(C)c1ccc(C(c2ccccc2)c2ccc(N(C)C)cc2)cc1`, the growth in [1] was 99.7%; in assay [2], 90.4%; in [3], 108%; in [4], 96.9%; in assay [5], 77.7%; in assay [6], 90.7%. Also, the growth in assay [7] was 106%; in assay [8], 98.3%; in assay [9], 90%; in [10], 107%.
For the molecule `COc1ccc(CCN2COc3c([C@@H](C)CCC=C(C)C)ccc(C)c3C2)cc1OC`, the growth in [1] is 29.5%; in assay [2] it was 8.29% (active); in [3] it was 62.8%; in assay [4], 83.3%; in assay [5] it was 49.8%; in assay [6], 47.6%. The growth in assay [7] is 18.2%; in assay [8], 65.5%; in assay [9], 64.3%; in assay [10], 69.4%.
On to `O=C(/C=C/c1ccccc1)n1c(-c2ccccc2)nc2ccccc21`, for which the growth was 98.2% in assay [1]; 110% in [2]; 85.6% in assay [3]; 94.7% in assay [4]; 96.2% in assay [5]; 95.6% in [6]. Besides, the growth was 97.4% in [7], 103% in assay [8], 100% in assay [9] and 108% in [10].
`CCN(CC)c1ccc(C(=N)c2ccc(N(C)C)cc2)cc1`: the growth in assay [1] was 10.9%; in [2], 0.0991% (active); in assay [3], 3.16% (active); in assay [4] it was 28.2%; in [5], 3.54% (active); in assay [6], 5.51% (active). In addition, the growth in assay [7] was -80.1% (active); in assay [8], 5.14% (active); in assay [9], 19.1%; in [10] it was 26.5%.
Take `COCCn1c(Nc2ccc(C(=O)NO)cc2)nc2ccccc21`: the growth is 74.9% in assay [1]; 44.1% in assay [2]; 22.1% in assay [3]; 69.6% in assay [4]; 61.4% in assay [5]; 69.5% in [6]. Also, the growth in assay [7] was 47.4%; in [8], 25.8%; in assay [9], 73.6%; in assay [10], 61.3%.
For the molecule `O=C(O)c1ccccc1N=Cc1ccccc1`, the growth was 111% in [1]; 108% in [2]; 119% in assay [3]; 112% in assay [4]; 106% in [5]; 87.6% in assay [6]. Further, the growth in [7] was 116%; in [8], 119%; in assay [9], 92.6%; in assay [10], 129%.
As to `CCCCCCCCCCCCCCCCCC1=NC(C)(C)CN1C(C)(C)CO`, the growth in assay [1] was 1.33% (active); in [2], -100% (active); in [3], -1.88% (active); in [4] it was 37.2%; in assay [5] it was -100% (active); in assay [6], -1.05% (active). Further, the growth was -53% (active) in assay [7], -86.9% (active) in assay [8], -100% (active) in assay [9] and -100% (active) in assay [10].
In the case of `CCOC(=O)c1ccccc1SC(C[N+](=O)[O-])c1ccccc1` (stereo not given), the growth is 59.6% in assay [1]; 5.22% (active) in assay [2]; 85.1% in assay [3]; 95.2% in assay [4]; 81.8% in assay [5]; 78% in assay [6]. The growth in assay [7] is 84.3%; in assay [8] it was 97.8%; in [9] it was 30.9%; in [10] it was 98.3%.
`COc1ccccc1/C=N\NC(=S)Nc1ccc(F)cc1`: the growth in [1] is 50.8%; in assay [2] it was 46.9%; in assay [3], 84.4%; in assay [4], 89.1%; in assay [5], 62%; in assay [6], 83%. In addition, the growth in assay [7] is 85.1%; in assay [8], 58.9%; in assay [9], 78.4%; in [10], 78.3%.
Regarding `CCCCn1c(C)nc2ccc(Nc3nc(Cl)nc4nc[nH]c34)cc21`, the growth was 82.6% in assay [1]; 79.9% in [2]; 62.8% in assay [3]; 90.5% in [4]; 74.5% in assay [5]; 36.3% in assay [6]. In addition, the growth in [7] was 63.6%; in [8] it was 69.8%; in assay [9] it was 90.2%; in assay [10] it was 94.3%.
As for `Clc1ncnc2scc(C3COc4ccccc4O3)c12` (stereo not given), the growth in assay [1] is 79.8%; in assay [2], 103%; in [3], 65.2%; in assay [4], 100%; in [5], 90.4%; in [6], 98.8%. The growth in assay [7] was 90.4%; in assay [8], 98.2%; in assay [9], 41%; in assay [10], 83.8%.
`COc1ccc(/C(=C\c2cc(OC)c(OC)c(OC)c2)C(=O)Nc2nc3ccc(Cl)cc3s2)cc1`: the growth in [1] was 93.2%; in assay [2], 88.3%; in assay [3] it was 89%; in [4] it was 105%; in assay [5], 90.8%; in assay [6], 87.5%. Moreover, the growth in assay [7] was 87.6%; in assay [8], 77.6%; in [9], 92.5%; in [10], 107%.
